Experimental data as given in PMC7862700, “An all-to-all approach to the identification of sequence-specific readers for epigenetic DNA modifications on cytosine”.

Key:
Assay in all cases: DAPPL (digital affinity profiling via proximity ligation, sequencing); 10 mM Tris-HCl pH 7.5, 50 mM NaCl, 1 mM DTT, 4% glycerol, room temperature, 30 min; GST-TFs on glutathione beads, 16-mer random dsDNA library, 0.1% formaldehyde crosslink after washing; high values mean tight binding
FEV = target: T1, FEV (Homo sapiens, UniProt Q99581 1-238); details: protein: recombinant; tags: N-terminal GST; dsDNA, one strand shown
T1 sequence: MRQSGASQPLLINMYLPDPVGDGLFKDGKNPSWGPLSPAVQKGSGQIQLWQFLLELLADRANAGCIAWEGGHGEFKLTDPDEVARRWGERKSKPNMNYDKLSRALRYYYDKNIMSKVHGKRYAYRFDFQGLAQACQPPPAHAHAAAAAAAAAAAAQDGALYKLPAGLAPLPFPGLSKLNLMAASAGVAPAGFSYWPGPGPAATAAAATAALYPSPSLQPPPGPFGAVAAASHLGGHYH
Method in brief: (§1)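 Sequencing on an Illumina NextSeq500 followed washing, crosslinking with 0.1% formaldehyde, proximity ligation (BsaI/T4 ligase, 1 h, 37 °C) and PCR amplification of pools that had been incubated for 30 min at room temperature with 200 nmole of a random double-stranded 16-mer DNA library in Tris/NaCl/DTT/glycerol buffer. Each pool held DNA-barcoded human transcription factors, expressed in yeast as GST fusions and captured on glutathione beads, plus a tag-only sample. Binding signal is a hexamer's read frequency for a factor divided by its frequency in the tag-only sample.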

ETV5 = ETV5 (Homo sapiens, UniProt P41161 1-510); details: protein: recombinant; tags: N-terminal GST; dsDNA, one strand shown
Method in brief: as §1

HSF1 = HSF1 (Homo sapiens, UniProt Q00613 1-529); details: protein: recombinant; tags: N-terminal GST; chain copies: 3; dsDNA, one strand shown
Method in brief: as §1

ELK4 = target: T2, ELK4 (Homo sapiens, UniProt P28324-2 1-405); details: protein: recombinant; tags: N-terminal GST; dsDNA, one strand shown
T2 sequence: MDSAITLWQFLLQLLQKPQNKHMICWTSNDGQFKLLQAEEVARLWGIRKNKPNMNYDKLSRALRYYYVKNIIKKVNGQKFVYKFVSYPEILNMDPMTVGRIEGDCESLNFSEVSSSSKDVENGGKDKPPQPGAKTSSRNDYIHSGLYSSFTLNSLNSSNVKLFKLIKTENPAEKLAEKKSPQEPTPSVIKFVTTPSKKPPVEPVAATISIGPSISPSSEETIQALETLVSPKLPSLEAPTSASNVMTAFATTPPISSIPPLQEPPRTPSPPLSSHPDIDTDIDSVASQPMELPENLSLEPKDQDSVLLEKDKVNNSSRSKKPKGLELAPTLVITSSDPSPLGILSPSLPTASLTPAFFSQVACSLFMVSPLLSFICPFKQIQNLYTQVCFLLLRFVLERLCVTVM
Method in brief: as §1

ETV2 = target: T3, ETV2 (Homo sapiens, UniProt O00321 1-342); details: protein: recombinant; tags: N-terminal GST; dsDNA, one strand shown
T3 sequence: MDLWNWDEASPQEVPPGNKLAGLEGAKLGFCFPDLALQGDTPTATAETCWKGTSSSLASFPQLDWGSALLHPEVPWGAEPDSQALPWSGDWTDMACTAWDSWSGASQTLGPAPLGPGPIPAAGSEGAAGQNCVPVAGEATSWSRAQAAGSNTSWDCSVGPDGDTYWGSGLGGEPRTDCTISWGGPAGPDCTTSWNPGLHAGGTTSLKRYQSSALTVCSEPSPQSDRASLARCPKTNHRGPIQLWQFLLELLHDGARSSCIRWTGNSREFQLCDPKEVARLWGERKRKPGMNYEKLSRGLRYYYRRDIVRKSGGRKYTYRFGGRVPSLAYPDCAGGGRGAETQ
Method in brief: as §1

CRX = CRX (Homo sapiens, UniProt O43186 1-299); details: protein: recombinant; tags: N-terminal GST; dsDNA, one strand shown
Method in brief: as §1

ETV1 = ETV1 (Homo sapiens, UniProt P50549 1-477); details: protein: recombinant; tags: N-terminal GST; dsDNA, one strand shown
Method in brief: as §1

ERF = target: T4, ERF (Homo sapiens, UniProt P50548 1-548); details: protein: recombinant; tags: N-terminal GST; dsDNA, one strand shown
T4 sequence: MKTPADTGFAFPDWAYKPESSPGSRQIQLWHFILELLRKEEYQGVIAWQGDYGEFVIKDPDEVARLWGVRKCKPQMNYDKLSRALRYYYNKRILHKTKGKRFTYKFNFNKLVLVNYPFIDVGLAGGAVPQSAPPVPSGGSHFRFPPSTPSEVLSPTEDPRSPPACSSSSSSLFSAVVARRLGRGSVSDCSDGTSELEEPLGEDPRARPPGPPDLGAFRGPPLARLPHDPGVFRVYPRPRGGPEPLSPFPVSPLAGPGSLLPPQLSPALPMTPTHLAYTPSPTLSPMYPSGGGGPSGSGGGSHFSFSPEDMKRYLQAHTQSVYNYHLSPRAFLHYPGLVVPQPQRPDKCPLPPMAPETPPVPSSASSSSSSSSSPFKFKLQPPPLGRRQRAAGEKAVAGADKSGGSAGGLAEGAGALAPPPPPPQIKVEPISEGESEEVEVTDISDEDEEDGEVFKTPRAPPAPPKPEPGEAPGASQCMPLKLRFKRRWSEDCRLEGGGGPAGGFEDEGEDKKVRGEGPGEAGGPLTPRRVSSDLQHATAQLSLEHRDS
Method in brief: as §1

ETV3L = target: T5, ETV3L (Homo sapiens, UniProt Q6ZN32 1-361); details: protein: recombinant; tags: N-terminal GST; dsDNA, one strand shown
T5 sequence: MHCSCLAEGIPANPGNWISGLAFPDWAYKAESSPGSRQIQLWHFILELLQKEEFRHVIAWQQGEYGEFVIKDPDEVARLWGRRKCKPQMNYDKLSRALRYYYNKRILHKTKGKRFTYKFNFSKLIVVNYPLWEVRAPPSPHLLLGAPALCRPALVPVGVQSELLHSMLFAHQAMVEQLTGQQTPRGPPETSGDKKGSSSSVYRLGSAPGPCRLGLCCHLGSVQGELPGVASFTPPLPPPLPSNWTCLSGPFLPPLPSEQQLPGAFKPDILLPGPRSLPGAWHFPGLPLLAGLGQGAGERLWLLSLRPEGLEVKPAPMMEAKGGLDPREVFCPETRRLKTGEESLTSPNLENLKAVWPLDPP
Method in brief: as §1

ETS2 = target: T6, ETS2 (Homo sapiens, UniProt P15036 1-469); details: protein: recombinant; tags: N-terminal GST; dsDNA, one strand shown
T6 sequence: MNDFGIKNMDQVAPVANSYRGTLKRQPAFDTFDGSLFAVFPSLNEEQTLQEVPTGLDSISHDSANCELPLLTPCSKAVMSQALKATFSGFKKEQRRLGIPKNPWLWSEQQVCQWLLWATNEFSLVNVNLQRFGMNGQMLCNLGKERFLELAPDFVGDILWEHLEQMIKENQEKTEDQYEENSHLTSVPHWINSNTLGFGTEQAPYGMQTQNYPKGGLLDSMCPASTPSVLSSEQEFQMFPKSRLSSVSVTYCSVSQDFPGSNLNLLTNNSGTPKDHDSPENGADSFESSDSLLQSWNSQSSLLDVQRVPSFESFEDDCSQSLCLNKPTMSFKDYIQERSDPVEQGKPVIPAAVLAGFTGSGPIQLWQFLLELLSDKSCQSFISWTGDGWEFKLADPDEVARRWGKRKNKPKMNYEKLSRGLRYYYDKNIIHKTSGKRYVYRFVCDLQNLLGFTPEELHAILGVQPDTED
Method in brief: as §1

SPDEF = target: T7, SPDEF (Homo sapiens, UniProt O95238 1-335); details: protein: recombinant; tags: N-terminal GST; dsDNA, one strand shown
T7 sequence: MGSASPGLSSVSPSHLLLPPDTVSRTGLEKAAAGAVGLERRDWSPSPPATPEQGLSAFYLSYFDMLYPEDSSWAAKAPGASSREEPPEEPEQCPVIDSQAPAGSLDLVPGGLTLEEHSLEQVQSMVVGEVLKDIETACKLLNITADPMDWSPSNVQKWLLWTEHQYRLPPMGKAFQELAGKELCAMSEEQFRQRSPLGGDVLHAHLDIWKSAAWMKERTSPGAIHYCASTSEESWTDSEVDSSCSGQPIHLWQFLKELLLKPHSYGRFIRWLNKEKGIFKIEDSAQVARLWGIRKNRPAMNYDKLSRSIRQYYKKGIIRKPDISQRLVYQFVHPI
Method in brief: as §1

ETV7 = target: T8, ETV7 (Homo sapiens, UniProt Q9Y603 1-341); details: protein: recombinant; tags: N-terminal GST; dsDNA, one strand shown
T8 sequence: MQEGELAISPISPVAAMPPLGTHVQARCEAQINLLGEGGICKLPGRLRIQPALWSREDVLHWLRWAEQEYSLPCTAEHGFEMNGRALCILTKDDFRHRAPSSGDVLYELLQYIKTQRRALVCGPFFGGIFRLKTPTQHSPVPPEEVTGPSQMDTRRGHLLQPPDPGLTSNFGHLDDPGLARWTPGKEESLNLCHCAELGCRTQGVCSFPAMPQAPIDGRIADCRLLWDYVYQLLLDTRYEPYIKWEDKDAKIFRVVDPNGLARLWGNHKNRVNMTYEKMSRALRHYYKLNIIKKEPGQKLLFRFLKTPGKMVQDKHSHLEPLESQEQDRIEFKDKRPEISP
Method in brief: as §1

ETV3 = target: T9, ETV3 (Homo sapiens, UniProt P41162-2 1-143); details: protein: recombinant; tags: N-terminal GST; dsDNA, one strand shown
T9 sequence: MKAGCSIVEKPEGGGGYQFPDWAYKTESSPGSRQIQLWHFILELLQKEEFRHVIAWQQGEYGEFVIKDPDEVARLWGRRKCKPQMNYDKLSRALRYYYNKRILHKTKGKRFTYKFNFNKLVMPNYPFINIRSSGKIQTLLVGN
Method in brief: as §1

ETV6 = ETV6 (Homo sapiens, UniProt P41212 1-452); details: protein: recombinant; tags: N-terminal GST; dsDNA, one strand shown
Method in brief: as §1

Sequence of CRX (O43186 whole entry): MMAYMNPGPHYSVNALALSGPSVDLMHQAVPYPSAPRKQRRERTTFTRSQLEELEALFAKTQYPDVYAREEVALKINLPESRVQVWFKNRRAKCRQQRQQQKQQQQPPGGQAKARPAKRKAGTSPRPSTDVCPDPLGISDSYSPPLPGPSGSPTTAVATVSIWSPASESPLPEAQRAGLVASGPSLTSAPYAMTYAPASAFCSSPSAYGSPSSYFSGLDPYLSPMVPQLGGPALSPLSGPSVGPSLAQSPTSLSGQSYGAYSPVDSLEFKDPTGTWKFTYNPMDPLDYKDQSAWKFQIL
Sequence of HSF1 (Q00613 whole entry): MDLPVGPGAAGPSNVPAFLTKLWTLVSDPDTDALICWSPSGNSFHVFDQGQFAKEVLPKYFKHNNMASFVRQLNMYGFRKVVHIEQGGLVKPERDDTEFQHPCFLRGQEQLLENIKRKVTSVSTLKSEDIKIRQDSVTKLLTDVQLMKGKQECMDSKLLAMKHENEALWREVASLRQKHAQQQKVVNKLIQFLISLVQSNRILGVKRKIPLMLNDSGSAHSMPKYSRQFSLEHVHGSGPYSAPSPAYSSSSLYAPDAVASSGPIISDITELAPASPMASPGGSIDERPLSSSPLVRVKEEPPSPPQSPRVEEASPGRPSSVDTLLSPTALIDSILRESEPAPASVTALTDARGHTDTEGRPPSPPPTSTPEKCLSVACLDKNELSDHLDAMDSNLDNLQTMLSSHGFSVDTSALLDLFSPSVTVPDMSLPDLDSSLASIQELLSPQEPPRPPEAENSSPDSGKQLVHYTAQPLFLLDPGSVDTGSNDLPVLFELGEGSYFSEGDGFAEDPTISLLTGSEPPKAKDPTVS
Sequence of ETV6 (P41212 whole entry): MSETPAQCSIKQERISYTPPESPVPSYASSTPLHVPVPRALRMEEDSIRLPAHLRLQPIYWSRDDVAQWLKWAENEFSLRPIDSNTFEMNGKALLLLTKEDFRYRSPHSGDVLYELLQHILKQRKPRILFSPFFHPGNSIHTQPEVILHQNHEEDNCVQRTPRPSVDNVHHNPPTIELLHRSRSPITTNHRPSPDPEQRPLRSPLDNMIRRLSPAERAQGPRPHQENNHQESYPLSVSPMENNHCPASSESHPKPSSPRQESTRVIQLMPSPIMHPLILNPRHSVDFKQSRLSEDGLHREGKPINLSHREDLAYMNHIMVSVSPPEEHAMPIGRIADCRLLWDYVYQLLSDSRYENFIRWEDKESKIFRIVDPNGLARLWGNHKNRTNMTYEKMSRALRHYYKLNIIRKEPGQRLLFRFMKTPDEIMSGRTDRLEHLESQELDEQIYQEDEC
Sequence of ETV1 (P50549 whole entry): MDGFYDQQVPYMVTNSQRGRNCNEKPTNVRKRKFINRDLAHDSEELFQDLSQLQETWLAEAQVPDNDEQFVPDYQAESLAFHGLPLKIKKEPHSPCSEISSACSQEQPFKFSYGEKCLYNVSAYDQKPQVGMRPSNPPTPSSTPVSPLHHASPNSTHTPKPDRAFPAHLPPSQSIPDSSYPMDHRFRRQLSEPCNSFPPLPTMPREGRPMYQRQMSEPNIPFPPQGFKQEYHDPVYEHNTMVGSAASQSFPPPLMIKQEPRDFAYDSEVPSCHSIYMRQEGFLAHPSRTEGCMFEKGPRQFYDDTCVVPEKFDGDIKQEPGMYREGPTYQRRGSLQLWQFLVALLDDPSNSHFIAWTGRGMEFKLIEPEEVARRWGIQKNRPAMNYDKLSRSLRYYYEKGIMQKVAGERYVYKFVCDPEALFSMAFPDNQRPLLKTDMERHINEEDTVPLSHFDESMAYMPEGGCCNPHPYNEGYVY
Sequence of ETV5 (P41161 whole entry): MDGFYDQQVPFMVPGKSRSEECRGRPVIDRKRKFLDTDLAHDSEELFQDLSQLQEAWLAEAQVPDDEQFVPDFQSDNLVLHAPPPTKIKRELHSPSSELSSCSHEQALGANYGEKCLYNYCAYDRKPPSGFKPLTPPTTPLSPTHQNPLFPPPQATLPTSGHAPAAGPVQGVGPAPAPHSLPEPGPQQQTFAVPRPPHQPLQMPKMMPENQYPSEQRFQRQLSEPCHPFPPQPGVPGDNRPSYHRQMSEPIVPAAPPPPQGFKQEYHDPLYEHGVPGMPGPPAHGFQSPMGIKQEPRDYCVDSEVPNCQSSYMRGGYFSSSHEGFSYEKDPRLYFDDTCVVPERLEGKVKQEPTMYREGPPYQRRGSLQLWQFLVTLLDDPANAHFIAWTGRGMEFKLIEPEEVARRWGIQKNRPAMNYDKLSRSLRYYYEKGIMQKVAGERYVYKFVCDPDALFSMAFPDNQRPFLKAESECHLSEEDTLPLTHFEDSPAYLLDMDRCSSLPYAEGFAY

GGCATT
binding signal (FEV): 1.04 fold enrichment (6-mer frequency, TF over GST control) | binding signal (ETV5): 1.05 fold enrichment (6-mer frequency, TF over GST control) | binding signal (HSF1): 1.12 fold enrichment (6-mer frequency, TF over GST control) | binding signal (ELK4): 1.08 fold enrichment (6-mer frequency, TF over GST control) | binding signal (ETV2): 1.02 fold enrichment (6-mer frequency, TF over GST control) | binding signal (CRX): 1.29 fold enrichment (6-mer frequency, TF over GST control) | binding signal (ETV1): 1.1 fold enrichment (6-mer frequency, TF over GST control) | binding signal (ERF): 1.08 fold enrichment (6-mer frequency, TF over GST control) | binding signal (ETV3L): 1.06 fold enrichment (6-mer frequency, TF over GST control) | binding signal (ETS2): 1.09 fold enrichment (6-mer frequency, TF over GST control) | binding signal (SPDEF): 1 fold enrichment (6-mer frequency, TF over GST control) | binding signal (ETV7): 1.05 fold enrichment (6-mer frequency, TF over GST control) | binding signal (ETV3): 1.07 fold enrichment (6-mer frequency, TF over GST control) | binding signal (ETV6): 1.12 fold enrichment (6-mer frequency, TF over GST control)
